Results: PubChem BioAssay (NCI)
About 79,000 compounds went through this panel and 15% of them were active in at least one assay; those are over-represented in the sample as a whole. A number with no mark means an inactive call. Calls of active or inactive are those of the source. No stated cut-off is given here; in the data, active means growth inhibition above about 70%; inactive means the rest.

Experiments:
[1] = NCI Yeast Anticancer Drug Screen. Data for the rad50 strain (AID 155);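 further: 0% = growth of vehicle-only cultures of the same strain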; details: S. cerevisiae rad50 strain growth inhibition, hits give high values
In short: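 DNA repair mutant yeast, compound exposure, growth read-out; inhibition is taken relative to vehicle.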

[2] = NCI Yeast Anticancer Drug Screen. Data for the mec2-1 strain (AID 157); details: S. cerevisiae mec2-1 strain, hits give high values
In short: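 Using mec2-1 yeast: add compound, measure growth, express inhibition versus vehicle-treated cultures.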

[3] = NCI Yeast Anticancer Drug Screen. Data for the sgs1 mgt1 strain (AID 161);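 further: 0% = growth of cultures given vehicle only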; details: S. cerevisiae sgs1 mgt1 strain, hits give high values
In short: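 This yeast growth screen uses a strain with defined DNA-repair lesions; compound-treated growth is compared with vehicle-treated growth.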

[4] = NCI Yeast Anticancer Drug Screen. Data for the cln2 rad14 strain (AID 165);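 further: 0% = growth equal to vehicle treated cultures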; details: S. cerevisiae cln2 rad14 strain, hits give high values
In short: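 Yeast strain cln2 rad14, bearing defects in cell cycle control and DNA repair, serves as the test system; values reflect growth inhibition compared with vehicle.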

[5] = NCI Yeast Anticancer Drug Screen. Data for the bub3 strain (AID 167); details: S. cerevisiae bub3 mutant strain, hits give high values
In short: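 In this screen, a yeast mutant lacking normal mitotic checkpoint function is challenged with compound. Relative growth versus vehicle gives the inhibition value.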

[6] = NCI Yeast Anticancer Drug Screen. Data for the mlh1 rad18 strain (AID 175); details: S. cerevisiae mlh1 rad18 strain growth inhibition, hits give high values
In short: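 Steps: expose repair-defective yeast to compound; measure growth; express inhibition against vehicle-treated controls.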

[7] = at 5.0 µM (retest, dose inferred, filed as 0.5)
[8] = at 50.0 µM (retest, dose inferred, filed as 5.0)

With `O=c1c2cccc3cccc(c4oc5c6cccc7cccc(c(=O)c5c14)c76)c32` the growth inhibition [1, 7] was 16%, the growth inhibition [1, 8] was 92% (active) and the growth inhibition ([1]; at 50.0 µM) was 95.5% (active). For the same molecule, the growth inhibition [2, 7] was 13%, the growth inhibition [2, 8] was 97% (active) and the growth inhibition ([2]; at 50.0 µM) was 88.5% (active). The growth inhibition [3, 7] was 15%, the growth inhibition [3, 8] was 97% (active) and the growth inhibition ([3]; at 50.0 µM) was 97.2% (active). For the same molecule, the growth inhibition [4, 7] was 13%, the growth inhibition [4, 8] was 88% (active) and the growth inhibition ([4]; at 50.0 µM) was 93.9% (active). The growth inhibition [5, 7] was 37%, the growth inhibition [5, 8] was 94% (active) and the growth inhibition ([5]; at 50.0 µM) was 96.3% (active). The growth inhibition [6, 7] was 17%, the growth inhibition [6, 8] was 97% (active) and the growth inhibition ([6]; at 50.0 µM) was 98.9% (active).

`CCCN1CN(C(C(=O)N[C@@H]2C(=O)N3C(C(=O)O)=C(C)CSC23)c2ccccc2)CSC1=S` (stereo not given in full) gave a growth inhibition [1, 7] of -19%, a growth inhibition [1, 8] of 11% and a growth inhibition ([1]; at 50.0 µM) of 33.7%. The growth inhibition [2, 7] was -11%, the growth inhibition [2, 8] was 1% and the growth inhibition ([2]; at 50.0 µM) was -32.4%. For the same molecule, the growth inhibition [3, 7] was -21%, the growth inhibition [3, 8] was -10% and the growth inhibition ([3]; at 50.0 µM) was -3.25%. It also gave a growth inhibition [4, 7] of -37%, a growth inhibition [4, 8] of -14% and a growth inhibition ([4]; at 50.0 µM) of 44%. The growth inhibition [5, 7] was -10%, the growth inhibition [5, 8] was -1% and the growth inhibition ([5]; at 50.0 µM) was -38.4%. The growth inhibition [6, 7] was -13%, the growth inhibition [6, 8] was -12% and the growth inhibition ([6]; at 50.0 µM) was 1.5%.

Molecule `C=C1C(=O)O[C@H]2C3C(=C(C)CC[C@@H]12)C(=O)[C@@H]1OC31C` (stereo not given in full) has a growth inhibition [1, 7] of 22%, a growth inhibition [1, 8] of 49% and a growth inhibition ([1]; at 50.0 µM) of 36.8%. For the same molecule, the growth inhibition [2, 7] was 16%, the growth inhibition [2, 8] was 52% and the growth inhibition ([2]; at 50.0 µM) was 37.2%. The growth inhibition [3, 7] was 35%, the growth inhibition [3, 8] was 74% (active) and the growth inhibition ([3]; at 50.0 µM) was 46%. For the same molecule, the growth inhibition [4, 7] was 19%, the growth inhibition [4, 8] was 51% and the growth inhibition ([4]; at 50.0 µM) was 34%. For the same molecule, the growth inhibition [5, 7] was 21%, the growth inhibition [5, 8] was 60% and the growth inhibition ([5]; at 50.0 µM) was 23.9%. The growth inhibition [6, 7] was 19%, the growth inhibition [6, 8] was 62% and the growth inhibition ([6]; at 50.0 µM) was 46.2%.

For `O=S(=O)(Nc1nccs1)c1ccc(N=Cc2cn(Cc3ccccc3)c3ccccc23)cc1`, the growth inhibition [1, 7] was 3%, the growth inhibition [1, 8] was 53% and the growth inhibition ([1]; at 50.0 µM) was 82.3% (active). The growth inhibition [2, 7] was -3%, the growth inhibition [2, 8] was 7% and the growth inhibition ([2]; at 50.0 µM) was 36.4%. For the same molecule, the growth inhibition [3, 7] was 3%, the growth inhibition [3, 8] was 57% and the growth inhibition ([3]; at 50.0 µM) was 85.9% (active). For the same molecule, the growth inhibition [4, 7] was 9%, the growth inhibition [4, 8] was 11% and the growth inhibition ([4]; at 50.0 µM) was 27.4%. For the same molecule, the growth inhibition [5, 7] was 1%, the growth inhibition [5, 8] was 8% and the growth inhibition ([5]; at 50.0 µM) was 9.5%. It also gave a growth inhibition [6, 7] of 5%, a growth inhibition [6, 8] of 38% and a growth inhibition ([6]; at 50.0 µM) of 52.4%.

With `c1ccc(-c2c[nH]c(-c3ccccc3)c2-c2ccccc2)cc1` the growth inhibition [1, 7] was 1%, the growth inhibition [1, 8] was 90% (active) and the growth inhibition ([1]; at 50.0 µM) was 95.2% (active). For the same molecule, the growth inhibition [2, 7] was -13%, the growth inhibition [2, 8] was 93% (active) and the growth inhibition ([2]; at 50.0 µM) was 95.1% (active). For the same molecule, the growth inhibition [3, 7] was -15%, the growth inhibition [3, 8] was 94% (active) and the growth inhibition ([3]; at 50.0 µM) was 93.3% (active). For the same molecule, the growth inhibition [4, 7] was -4%, the growth inhibition [4, 8] was 80% (active) and the growth inhibition ([4]; at 50.0 µM) was 95% (active). The growth inhibition [5, 7] was 7%, the growth inhibition [5, 8] was 92% (active) and the growth inhibition ([5]; at 50.0 µM) was 83.4% (active). The growth inhibition [6, 7] was 18%, the growth inhibition [6, 8] was 94% (active) and the growth inhibition ([6]; at 50.0 µM) was 96.8% (active).

For `O=C(c1c(F)c(F)c(F)c(F)c1F)N1CCN(C(=O)c2c(F)c(F)c(F)c(F)c2F)C1=S`, the growth inhibition [1, 7] was 0%, the growth inhibition [1, 8] was 91% (active) and the growth inhibition ([1]; at 50.0 µM) was 88.2% (active). The growth inhibition [2, 7] was 15%, the growth inhibition [2, 8] was 81% (active) and the growth inhibition ([2]; at 50.0 µM) was 88.7% (active). The growth inhibition [3, 7] was 8%, the growth inhibition [3, 8] was 94% (active) and the growth inhibition ([3]; at 50.0 µM) was 90.9% (active). For the same molecule, the growth inhibition [4, 7] was 8%, the growth inhibition [4, 8] was 88% (active) and the growth inhibition ([4]; at 50.0 µM) was 85.3% (active). The growth inhibition [5, 7] was -7%, the growth inhibition [5, 8] was 86% (active) and the growth inhibition ([5]; at 50.0 µM) was 85.3% (active). The growth inhibition [6, 7] was 32%, the growth inhibition [6, 8] was 92% (active) and the growth inhibition ([6]; at 50.0 µM) was 91.2% (active).

For `O=C1C(c2ccc(Br)cc2)=[N+]([O-])c2ccccc21`, the growth inhibition [1, 7] was 9%, the growth inhibition [1, 8] was 94% (active) and the growth inhibition ([1]; at 50.0 µM) was 93.5% (active). For the same molecule, the growth inhibition [2, 7] was 12%, the growth inhibition [2, 8] was 84% (active) and the growth inhibition ([2]; at 50.0 µM) was 87.3% (active). For the same molecule, the growth inhibition [3, 7] was 10%, the growth inhibition [3, 8] was 94% (active) and the growth inhibition ([3]; at 50.0 µM) was 93.8% (active). For the same molecule, the growth inhibition [4, 7] was -4%, the growth inhibition [4, 8] was 47% and the growth inhibition ([4]; at 50.0 µM) was 85.5% (active). For the same molecule, the growth inhibition [5, 7] was 19%, the growth inhibition [5, 8] was 94% (active) and the growth inhibition ([5]; at 50.0 µM) was 96.4% (active). The growth inhibition [6, 7] was 11%, the growth inhibition [6, 8] was 91% (active) and the growth inhibition ([6]; at 50.0 µM) was 95.8% (active).

`O=C1CCC/C1=C\c1ccccc1` gave a growth inhibition [1, 7] of 7%, a growth inhibition [1, 8] of 15% and a growth inhibition ([1]; at 50.0 µM) of 3.05%. It also gave a growth inhibition [2, 7] of 7%, a growth inhibition [2, 8] of 5% and a growth inhibition ([2]; at 50.0 µM) of 7.6%. The growth inhibition [3, 7] was 3%, the growth inhibition [3, 8] was 6% and the growth inhibition ([3]; at 50.0 µM) was 1.4%. It also gave a growth inhibition [4, 7] of -2%, a growth inhibition [4, 8] of -13% and a growth inhibition ([4]; at 50.0 µM) of 49.3%. It also gave a growth inhibition [5, 7] of -2%, a growth inhibition [5, 8] of 5% and a growth inhibition ([5]; at 50.0 µM) of 6.1%. It also gave a growth inhibition [6, 7] of 1%, a growth inhibition [6, 8] of 4% and a growth inhibition ([6]; at 50.0 µM) of 2.2%.

Work on `CCOC(=O)C1=NNC(C(=O)c2ccccc2)C1c1ccccc1` (stereo not given) yielded a growth inhibition [1, 7] of 3%, a growth inhibition [1, 8] of 49% and a growth inhibition ([1]; at 50.0 µM) of 33.2%. The growth inhibition [2, 7] was 10%, the growth inhibition [2, 8] was 55% and the growth inhibition ([2]; at 50.0 µM) was 19.6%. The growth inhibition [3, 7] was 20%, the growth inhibition [3, 8] was 83% (active) and the growth inhibition ([3]; at 50.0 µM) was 81.2% (active). For the same molecule, the growth inhibition [4, 7] was 4%, the growth inhibition [4, 8] was 19% and the growth inhibition ([4]; at 50.0 µM) was -20.3%. For the same molecule, the growth inhibition [5, 7] was 8%, the growth inhibition [5, 8] was 40% and the growth inhibition ([5]; at 50.0 µM) was 81.8% (active). The growth inhibition [6, 7] was 12%, the growth inhibition [6, 8] was 82% (active) and the growth inhibition ([6]; at 50.0 µM) was 68.8%.

For `CCCCCCCCCCCCCCOS(=O)(=O)O`, the growth inhibition [1, 7] was 26%, the growth inhibition [1, 8] was 99% (active) and the growth inhibition ([1]; at 50.0 µM) was 99.5% (active). For the same molecule, the growth inhibition [2, 7] was -27%, the growth inhibition [2, 8] was 73% (active) and the growth inhibition ([2]; at 50.0 µM) was 99.7% (active). The growth inhibition [3, 7] was -1%, the growth inhibition [3, 8] was 100% (active) and the growth inhibition ([3]; at 50.0 µM) was 99.6% (active). For the same molecule, the growth inhibition [4, 7] was 8%, the growth inhibition [4, 8] was 61% and the growth inhibition ([4]; at 50.0 µM) was 99.6% (active). For the same molecule, the growth inhibition [5, 7] was -9%, the growth inhibition [5, 8] was 35% and the growth inhibition ([5]; at 50.0 µM) was 99.7% (active). The growth inhibition [6, 7] was 12%, the growth inhibition [6, 8] was 98% (active) and the growth inhibition ([6]; at 50.0 µM) was 99.5% (active).
